# Only some compounds are listed: those with a hit (about 2.4% of all), similar ones and a draw of the others.
# eIF4H inh – human eIF4H binding inhibitors, primary screen, translation initiation inhibitor project, biochemical, uHTS, fluorescence polarization | Eukaryotic translation initiation factor 4H (Homo sapiens), Q15056 | inhibition, % at 35 µM | eIF4H fluorescence polarization binding assay | 0.94% of 290,000 active | AID 2012, 2009;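 also: calls also rest on retests at 20 µM and on dose response follow-up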
# PHOSPHO1 inh – PubChem AID 1565; recombinant PHOSPHO1, absorbance phosphatase assay; inhibition, % at 13.3 µM; Phosphoethanolamine/phosphocholine phosphatase (Homo sapiens), Q8TCT1; 1.1% of 290,000 active; in the data active = inhibition above about 60%
# MLLE-PAM2 inh – inhibitors of PABP1 MLLE–PAM2 peptide binding, primary screen, biochemical, fluorescence polarization, FITC-PAM2, GST-MLLE | Polyadenylate-binding protein 1 (Homo sapiens), P11940 | AID 588489, 2011 | 0.36% of 360,000 active | inhibition, % at 20 µM; in the data active = inhibition above about 35%, passing the limit was not always enough;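 also: plate controls were DMSO wells with GST-MLLE for no effect and wells lacking GST-MLLE protein for full effect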
# HMGR II inh – inhibitors of E. faecalis class II HMGR, primary screen, biochemical, Enterococcus faecalis; purified E. faecalis HMGR, NADPH absorbance 340 nm kinetic; inhibition, % at 10 µM; 0.41% of 190,000 active;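 active = inhibition above a set limit, the median over all tested compounds plus 3 SD, cut at about 9.5% in these data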;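 also: enzyme runs in reverse so mevalonate oxidation gives rising NADPH absorbance; 0% = complete reaction with DMSO and 100% = background rate lacking mevalonate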
# PABP FP inh – PABP poly(A) RNA binding inhibitors, primary screen, biochemical, fluorescence polarization, uHTS | Polyadenylate-binding protein 1 (Homo sapiens), P11940 | calls only at 35 µM | 1% of 290,000 active | AID 2014, 2009;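 also: calls also rest on retests at 20 µM and on dose response follow-up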
# An asterisk follows results filed as active; i = inactive; ? = inconclusive; . = no result shown; + = active, no number. Unless noted, no rule for the calls is given here.
SMILES,eIF4H inh,PHOSPHO1 inh,MLLE-PAM2 inh,HMGR II inh,PABP FP inh
CCn1c(C)[n+](CC(O)COCC2CC=CCC2)c2ccccc21 (configuration not stated),.,104.3*,-105.8,-0.6,.
COc1cccc(N2CCN(Cc3nc4ccccc4c(=O)[nH]3)CC2)c1,10.9,1.2,-4.7,-0.5,i
Cc1ccc(C2CC(=O)Oc3cc(O)ccc32)cc1 (configuration not stated),50.3*,3.7,7.1,4.3,+
CCOC(=O)N1CCN(C(=O)CSCc2nc(-c3ccccc3F)oc2C)CC1,0.8,36.3,45.4*,-9.2,i
CC[C@@]1(O)C(=O)OCc2c1cc1n(c2=O)Cc2cc3c(CN(C)C)c(O)ccc3nc2-1,.,.,198.8,.,.
Cc1ccsc1/C=N/n1c(-c2ccccc2)n[nH]c1=S,-1.1,-12.9,-17.0,-2.0,i
CCCOc1ccc(Cc2nn3c(=O)/c(=C/c4ccco4)sc3nc2=O)cc1,84.5*,-68.6,2.0,1.7,+
COc1ccccc1NC(=O)CN1CC(=O)Nc2ccccc21,-9.1,21.0,-11.6,4.6,+
COc1ccc(S(=O)(=O)N(C)C[C@H]2Oc3c(NC(=O)c4ccncc4)cccc3C(=O)N([C@H](C)CO)C[C@@H]2C)cc1,.,.,-9.1,.,.
COc1ccc(OC)c(NC(=O)NCCc2c[nH]c3ccccc23)c1,9.6,4.7,-1.1,.,i
O=C(/C=C/c1ccco1)c1ccc(NC(=O)C23CC4CC(CC(C4)C2)C3)cc1,?,-11.2,-12.0,2.3,+
O=[N+]([O-])c1ccc(N2CCCC2)c([N+](=O)[O-])c1,.,.,-13.0,.,.
O=C(NCc1ccccn1)/C(=C/c1ccco1)NC(=O)c1ccccc1,81.8*,-21.7,-3.2,-0.2,+
Cc1ccc(Sc2c([N+](=O)[O-])ncn2C)cc1,3.5,-12.4,21.0,-0.6,i
O=C(O)c1ccc(Nc2cc(Cl)c3nonc3c2[N+](=O)[O-])cc1,0.7,23.8,38.6*,-1.7,i
Cc1ccc(NC(=S)NNC(=O)c2cn(C)nc2C)cc1,2.5,88.9*,-20.7,6.3,i
COc1ccc(/C=C2\SC(=S)N(C(Cc3ccccc3)C(=O)O)C2=O)cc1 (configuration not stated),-1.3,20.5,11.6,-1.4,i
CC(C)c1ccc(NC(=O)CCCN2C(=S)NC(C)(C)CC2C)cc1 (configuration not stated),-5.5,-64.9,-85.5,-8.5,i
O=C(Nc1cc2c(oc1=O)CCCC2=O)c1ccc(Cl)cc1,73.7*,29.8,0.1,-5.3,+
CCCCNC(=O)C1(C)CCN1C(=O)c1cc(-c2cccs2)oc1C (configuration not stated),.,.,6.7,.,.
Cc1ccc(-c2nc3c(c(=O)[nH]c(=O)n3Cc3ccccc3)n2C)o1,88.5*,0.4,2.8,4.8,+
CCN(CCCNC(=O)C1CCN(S(=O)(=O)CC)CC1)c1cccc(C)c1,90.2*,21.8,16.5,-3.9,+
Cc1cccc(CSc2nc3ccncc3n2CC(=O)Nc2cc(C)cc(C)c2)c1,-5.4,-3.7,-9.0,12.5*,i
C=C(C)[C@@H]1CC=C(CN2CCC(CCOC)(C(=O)OCC)CC2)CC1,-7.6,24.1,6.3,-2.5,i
CC(C)c1ccc(NC(=O)CSc2nc3ccsc3c(=O)n2CCC(=O)O)cc1,-8.3,7.2,10.0,.,i
SMILES,eIF4H inh,PHOSPHO1 inh,MLLE-PAM2 inh,HMGR II inh,PABP FP inh
CC(=O)/C(=N/Nc1cccc(C)c1)N1CCOCC1,11.0,92.4*,27.4,-9.2,i
O=C(O)c1ccc(O)c(O)c1,20.4,7.9,-4.2,.,i
CCn1c(C)nc2cc(S(=O)(=O)C(F)F)ccc21,-4.0,22.9,-5.6,-5.4,i
CC[N+]1(CC(O)COC2CC(C)CC(C)(C)C2)CCOCC1 (configuration not stated),-1.7,-30.7,-114.3,.,+
COc1ccc(CN(C)C(=O)COC(=O)c2cc([N+](=O)[O-])ccc2N2CCCC2)c(OC)c1OC,.,.,3.6,.,.
Cc1ccsc1/C=N/n1c(-c2ccco2)n[nH]c1=S,-0.2,62.0*,-0.1,-5.2,i
Cc1cccc(N=Cc2cc3c(cc2[N+](=O)[O-])OCO3)c1,61.6*,-134.9,-9.2,.,+
COc1ccccc1NC(=O)c1sc2nc(-c3ccco3)ccc2c1N,49.1,-27.3,-32.4,-10.1,i
COCC(C)n1c(SCC(=O)Nc2nccs2)nc2ccccc2c1=O (configuration not stated),.,.,44.0*,.,.

# Screening results from PubChem BioAssay.
